Results reported in article PMC4336329 (PLoS ONE, 2015).
Screen size: about 310,000 compounds; about 14,000 (4.5%) showed an effect of 50% or more. Effects have a minus sign here. The list comes from a sample in which strong results are over-represented; it also holds similar structures and randomly drawn compounds.

target: human ether-à-go-go-related gene (hERG) potassium channel (human, UniProt Q12809); test: primary screen, population patch clamp on CHO cells stably expressing hERG; higher = less effect of the substance
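Note: peak tail current of the secondary pulse compared with the same well before compound.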

Chain of human ether-à-go-go-related gene (hERG) potassium channel (Q12809 whole entry, looked up): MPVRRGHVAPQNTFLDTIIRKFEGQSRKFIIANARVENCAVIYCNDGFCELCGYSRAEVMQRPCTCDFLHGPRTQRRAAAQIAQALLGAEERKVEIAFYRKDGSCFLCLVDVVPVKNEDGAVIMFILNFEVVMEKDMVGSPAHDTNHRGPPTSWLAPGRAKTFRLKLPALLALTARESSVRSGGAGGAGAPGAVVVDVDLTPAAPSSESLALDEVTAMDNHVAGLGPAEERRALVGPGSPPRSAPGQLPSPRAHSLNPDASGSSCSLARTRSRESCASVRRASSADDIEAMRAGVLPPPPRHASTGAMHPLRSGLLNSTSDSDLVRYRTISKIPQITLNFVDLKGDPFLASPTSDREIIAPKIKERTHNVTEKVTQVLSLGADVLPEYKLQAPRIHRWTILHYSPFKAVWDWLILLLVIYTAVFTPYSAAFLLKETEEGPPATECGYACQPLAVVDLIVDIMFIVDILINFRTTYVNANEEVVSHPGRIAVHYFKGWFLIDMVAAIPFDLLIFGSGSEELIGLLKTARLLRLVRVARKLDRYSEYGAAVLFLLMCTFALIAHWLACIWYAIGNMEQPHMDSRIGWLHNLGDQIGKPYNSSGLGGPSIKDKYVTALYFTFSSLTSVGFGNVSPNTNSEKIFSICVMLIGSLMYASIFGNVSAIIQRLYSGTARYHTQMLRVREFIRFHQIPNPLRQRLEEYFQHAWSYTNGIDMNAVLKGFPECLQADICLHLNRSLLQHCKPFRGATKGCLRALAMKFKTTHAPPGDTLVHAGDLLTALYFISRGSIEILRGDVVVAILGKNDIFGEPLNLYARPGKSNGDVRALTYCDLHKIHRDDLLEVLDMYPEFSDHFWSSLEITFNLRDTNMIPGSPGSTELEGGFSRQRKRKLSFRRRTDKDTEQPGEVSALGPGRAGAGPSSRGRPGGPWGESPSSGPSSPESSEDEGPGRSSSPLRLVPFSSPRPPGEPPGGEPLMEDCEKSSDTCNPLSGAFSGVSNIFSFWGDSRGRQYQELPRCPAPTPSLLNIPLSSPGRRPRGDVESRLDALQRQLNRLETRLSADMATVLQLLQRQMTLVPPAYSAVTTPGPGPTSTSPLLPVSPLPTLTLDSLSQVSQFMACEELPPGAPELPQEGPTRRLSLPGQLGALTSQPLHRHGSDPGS

SMILES | hERG current change (%, negative = inhibition) at 10uM [%]
COc1cc(-c2noc(C)c2C#Cc2ccsc2)cc(OC)c1OC | 10.8
NC(=O)c1ccc(N2CCN(S(=O)(=O)c3ccccc3)CC2)c([N+](=O)[O-])c1 | -58.7
CCOc1cc(C2C(C(=O)O)c3cc(OCC)c(OCC)cc3C(=O)N2C)ccc1O (stereo not shown) | 2.69
O=C(CCc1ccccc1)NCc1ccccc1 | -8.04
O=C(CNC1CCCCC1)N1CCC2(CC1)OCCO2.O=C(O)C(=O)O | 21.4
O=C(Nc1ccccc1Cl)Oc1ccc(Cl)cc1Cl | 12.8
COC(=O)CSC1=C(C#N)C(c2ccccc2OC)C(C(=O)OC)C(=O)N1 (stereo not shown) | 15.6
CCOC(=O)N1CCN(C(=O)C2CCCN(S(=O)(=O)c3ccc(OCC)cc3)C2)CC1 (stereo not shown) | -46.2
O=C(CSc1nc2ccsc2c(=O)n1Cc1ccc(C(=O)O)cc1)NCc1ccco1 | 2.08
CS(=O)(=O)N1CCCC(C(=O)NCCN2CCC(Cc3ccccc3)CC2)C1 (stereo not shown) | -28
CCOC(=O)N1CCN(c2nc(-c3ccccc3)c3cc(C)ccc3n2)CC1 | -8.98
O=C(Cc1ccc(Cl)cc1)Nc1cc(S(=O)(=O)N2CCOCC2)ccc1N1CCCC1 | -37.3
O=C1CCN(CCc2ccccc2)CCN1[C@H](CO)Cc1ccccc1 | -44.4
COc1c(C)cccc1C(=O)NCc1ccc2c(c1)OCO2 | -2.64
O=C(Nc1cccc(S(=O)(=O)N2CCOCC2)c1)C1CCCN(C(=O)c2ccc(Cl)cc2)C1 (stereo not shown) | -32.4
CCN1C(=O)c2ccccc2S(=O)(=O)c2ccc(C(=O)NCC(OC)OC)cc21 | 6.16
Cc1cc(C)c(NC(=O)c2cccc3c2C(=O)N(C2CCCCC2)C3)c(C)c1 | -11
CCOc1ccccc1CN1CCN(Cc2cc3ccccc3[nH]2)CC1CCO (stereo not shown) | -59.3
CC(C)(C#N)Nn1cnnc1 | 17.1
Cc1cn2c(-c3ccncc3)nnc2s1 | 7.96
Cl.OC(COCc1ccc2c(c1)OCO2)CN1CCCCC1 (stereo not shown) | -2.96
COc1ccc(-c2nnc3sc(-c4ccco4)nn23)cc1OC | 3.81

SMILES | hERG current change (%, negative = inhibition) at 10uM [%]
O=C(O)CNC(=O)c1ccccc1Br | 9.63
CC1CCCN(C(=O)COC(=O)C2CCN(S(=O)(=O)c3c(Cl)cccc3Cl)CC2)C1 (stereo not shown) | -39.4
CC(=O)Nc1ccc(S(=O)(=O)N[C@@H](C)C(=O)Nc2ccc(N3CCOCC3)cc2)cc1 | 15.1
CCOC(=O)C1=C(N)Oc2cc(O)ccc2C1c1cccc([N+](=O)[O-])c1 (stereo not shown) | -11.3
Fc1ccc(-c2nc3c(-c4ccccc4)cnn3cc2CCN2CCOCC2)cc1 | -15.2
COc1ccc(C(=O)O)cc1S(=O)(=O)Nc1ccc(C)cc1 | 23.1
CC(NCc1cccc(OCc2ccccc2)c1)C(O)c1ccccc1.Cl (stereo not shown) | -50.9
Cc1ccc(NC(=O)[C@@H]2CCCN2S(=O)(=O)c2ccccc2C(F)(F)F)cc1S(=O)(=O)N1CCOCC1 | -21.4
O=[N+]([O-])c1ccc(N2CCCCC2)cn1 | 8.92
CCN(CC(=O)Nc1ccc(Br)cc1)C(=O)Cc1cccc(F)c1 | -17.4
COc1ccc(CNCCc2c[nH]c3ccccc23)c(OC)c1C.O=C(O)C(=O)O | -60.3
O=C(NCCc1ccccc1)C1CCN(S(=O)(=O)c2ccc(-n3cnnn3)cc2)CC1 | -66.3
Cc1ccc(C)c(N2CCN(C(=O)Cn3c(=O)[nH]c4ccsc4c3=O)CC2)c1 | -4.12
CC1(C)CC(=O)C(Sc2ccccc2)=C(O)C1 | 15.8
CC1CCN(CCNC(=S)Nc2ccc(Cl)cc2)CC1 | -65.7
CCCOc1ccc(N2C(=O)C3C(C(C)C)NC4(C(=O)c5ccccc5C4=O)C3C2=O)cc1 (stereo not shown) | -0.496
Cc1ccc2cc(S(=O)(=O)NCCC(=O)O)ccc2c1 | -2.04
Cc1sc(NC(=O)CSc2nnc(C(C)C)n2C)c(C#N)c1C | -1.79
CCOc1cc(/C=N/Nc2cc(C)nc3ccc(C)cc23)ccc1O | 11.1
CCOC(=O)CSc1nc2c(sc3ccccc32)c(=O)n1CCCN1CCOCC1 | -65.9
CCCCc1nnc(NC(=O)C2CCN(c3ncnc4sc(C)c(C)c34)CC2)s1 | 16.6
Cn1ncc(Br)c1C(=O)N1CCCC1 | 19

SMILES | hERG current change (%, negative = inhibition) at 10uM [%]
O=C(CSc1nnc(COc2ccc(Cl)cc2)n1Cc1ccco1)c1ccccc1F | 13.1
CCN(CC)CCOCCOc1ccc(Cl)c2ccccc12 | -68
CCCNC(=O)c1onc(CSc2nc3ccccc3[nH]2)c1C(=O)NCCC | -35.7
CCOc1ccc(/C=N/NC(=O)c2c(C)n(C)c3ccc(OC)cc23)cc1 | -5.78
CCOC(=O)N1CCN(CC(=O)Nc2ccc(F)cc2F)CC1 | -28.6
Cc1oc(-c2ccccc2Cl)nc1CSCC(=O)N1CCCC1 | -19.9
O=C(Nc1cccc2ncccc12)c1ccc(-c2ccc(Cl)cc2Cl)o1 | -7.06
O=[N+]([O-])c1ccc(-n2nnnc2-c2ccccc2)c([N+](=O)[O-])c1 | 6.9
Cc1sc2ncnc(N3CCC(C(=O)Nc4cc(Cl)ccc4Cl)CC3)c2c1C | 4.42
Cc1ccc2c(CN3CCN(Cc4ccccc4)CC3)cc(=O)oc2c1 | -78.9
COc1cc(CNC2CCCC2)cc(Br)c1OCC(=O)Nc1ccccc1C | -1.01
Cc1ncc(CN2CCC(N3CCC(C(=O)N4CCCC4)CC3)CC2)s1 | -18.1
COc1cccc(CC2(CO)CCCN(CC3=Cc4cc(Cl)ccc4OC3)C2)c1 (stereo not shown) | -7.49
O=C(COC(=O)C1(c2ccccc2F)CCCC1)NCc1ccc2c(c1)OCO2 | -6.33
CSc1cccc(NC(=O)c2cc(S(=O)(=O)N3CCc4ccccc43)cn2C)c1 | -12.4
COc1ccccc1C(=O)C1CCCN(Cc2cccc3nccnc23)C1 (stereo not shown) | -67.4
CCC(C)NCCOCCOc1ccc(Br)cc1.O=C(O)C(=O)O (stereo not shown) | -18.1
OC(COc1cccc2ccccc12)CN1CCN(c2ccccc2)CC1 (stereo not shown) | -33.2
COc1ccc(CC(C)N2CCN(Cc3ccccc3)CC2)c(OC)c1 (stereo not shown) | -75.3
Cc1cc2oc(C(=O)NC3CCS(=O)(=O)C3)c(C)c2cc1C (stereo not shown) | 2.69
CN(CCC#N)C(=O)COC(=O)c1ccccc1OCc1ccccc1Cl | 1.72
CCOc1cccc(CNCCNC(=O)c2nonc2N)c1.Cl | -7.85

SMILES | hERG current change (%, negative = inhibition) at 10uM [%]
COc1cc2cc(C)c(SCC(=O)N3CCN(C(=O)c4ccco4)CC3)nc2cc1OC | -66
O=C(CSc1ccccn1)Nc1ccc2c(c1)oc1ccccc12 | 12.8
COc1ccc(OCC(=O)Nc2cc(-c3nn4c(C)nnc4s3)ccc2C)cc1 | -4.85
COC(=O)C1=C(C)N(Cc2ccc(OC)c(OC)c2)C(=O)C1 | 10.7
CC1(C)CC(CC(=O)NNc2nc(-c3ccccc3)cs2)C(=O)O1 (stereo not shown) | -2.28
COc1ccccc1NC(=O)CSc1ccc2nnc(-c3ccncc3)n2n1 | -31.3
CC(=O)Nc1ccc(NC(=O)c2cc(S(=O)(=O)N3CCCCC3)ccc2C)cc1 | 5.45
Cc1ccc(NC(=O)CSc2nc(=O)n(Cc3ccncc3)c3c2CCC3)c(C)c1 | -26.1
O=C(CN1N=C(c2ccccc2)CCC1=O)NCc1ccco1 | 0.243
O=C(Nc1nccs1)c1ccc2c(c1)C(=O)N(Cc1cccnc1)C2=O | -4.17
CCN(CC)S(=O)(=O)c1ccc2c(c1)nc(SCC(=O)N1CCCCCC1)n2-c1ccc(OC)cc1 | -21
COc1ccc(CNC(=O)c2ccc(N3CCOCC3)c([N+](=O)[O-])c2)cc1 | -52.1
Cc1nn(Cc2ccccc2)c(=O)n1N(C)c1ncc(C(F)(F)F)cc1Cl | -7.74
COc1ccc(OC)c2nc(-c3ccc4c(c3)OCO4)ccc12 | 10.4
CCCC(NCC(O)COc1ccc(-c2ccccc2)cc1)c1ccccc1 (stereo not shown) | 10.3
COc1ccc(/C=C/C(=O)NCCOc2ccc(C)cc2)cc1 | 6.3
COc1ccc(CCNC/C=C/c2ccccc2)cc1.Cl | -51.4
CC1CCN(CCc2nc3cc(NC(=O)COc4ccc([N+](=O)[O-])cc4)ccc3n2C)CC1 | -68.4
CC1CCCCN1C(=O)COC(=O)c1ccc2c(c1)C(=O)N(Cc1ccco1)C2=O (stereo not shown) | -34.9
